# Assay results as given in PubChem BioAssay AID2117 (The Scripps Research Institute Molecular Screening Center, 2009).
# Active and inactive are the calls of the source. How the calls were made is not given here.
# System: VP16
# Experiment: ROR modulator nuclear receptor reporter panel, late-stage follow-up, ROR modulator project, cell-based, luciferase reporter (AID 2117)
# Details: fold change: ROR/LXR/VP16, max fold change, at 10 µM; inhibition: ROR/LXR/VP16, at 10 µM, stronger effect = higher value
Structure (SMILES),fold change,inhibition
COC(=O)c1sccc1S(=O)(=O)Nc1ccc(C(O)(C(F)(F)F)C(F)(F)F)cc1,0.94,6%
CC(C)(C)c1ccc(S(=O)(=O)Nc2ccc(C(O)(C(F)(F)F)C(F)(F)F)cc2)cc1,0.9,10% (inactive)
O=S(=O)(Nc1ccc(C(O)(C(F)(F)F)C(F)(F)F)cc1)c1ccc(Cl)c2nonc12,0.61,39% (inactive)
O=S(=O)(Nc1ccc(C(O)(C(F)(F)F)C(F)(F)F)cc1)c1cccc2cccnc12,1.03,0% (inactive)
O=S(=O)(Nc1ccc(C(O)(C(F)(F)F)C(F)(F)F)cc1)c1cccc2ccccc12,0.95,5% (inactive)
COc1cccc(S(=O)(=O)Nc2ccc(C(O)(C(F)(F)F)C(F)(F)F)cc2)c1,0.91,9% (inactive)
